This note sets out measurements from PMC10726135, “HNF4α isoforms regulate the circadian balance between carbohydrate and lipid metabolism in the liver”.

The full ranking holds about 18,000 sequences; the median of “log2 normalized intensity” is about 0.39, and the highest 2% start at about 6.6. The entries come from a sample that favours the highest values as a whole.

The experiment concerns the target T1, HNF4alpha2 (COS-7 nuclear extract) (Homo sapiens, UniProt P41235 1-474).
T1 sequence: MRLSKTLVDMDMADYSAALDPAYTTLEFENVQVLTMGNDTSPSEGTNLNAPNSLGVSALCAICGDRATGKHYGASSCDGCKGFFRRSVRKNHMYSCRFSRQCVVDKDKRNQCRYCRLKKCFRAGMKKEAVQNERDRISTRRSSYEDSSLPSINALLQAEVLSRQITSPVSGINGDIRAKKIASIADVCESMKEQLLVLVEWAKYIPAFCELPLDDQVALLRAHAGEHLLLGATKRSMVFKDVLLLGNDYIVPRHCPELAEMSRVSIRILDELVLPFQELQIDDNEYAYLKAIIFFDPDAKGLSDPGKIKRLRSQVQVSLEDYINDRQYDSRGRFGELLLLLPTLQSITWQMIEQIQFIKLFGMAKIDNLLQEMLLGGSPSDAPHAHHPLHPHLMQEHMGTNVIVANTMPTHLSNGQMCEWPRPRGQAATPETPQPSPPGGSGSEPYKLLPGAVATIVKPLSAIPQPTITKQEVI
Put plainly: protein-binding microarray; COS-7 nuclear extract on double-stranded Agilent 4x180k PBM; binding buffer, salt, pH and temperature not given in the material; high values mean tight binding. The note with it: chain copies: 2; label: 3' end of strand 1 on the slide; dsDNA, one strand shown. Summed up: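 Using CaPO4, COS-7 cells were transiently transfected with a human HNF4α isoform expression vector, and their nuclear extracts were applied to a custom Agilent SurePrint G3 4x180k double-stranded oligonucleotide array (~60 nt; ~44,000 test sequences in quadruplicate). Bound HNF4α was imaged at 2-µm resolution with an Agilent G2565CA scanner. Agilent software supplied the background-corrected, normalized gProcessedSignal that serves as the binding signal.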
Consider “ACTTGTTCCCTGTCGCTATCTTATCTGGGCGCCTAGGGAGATTAGAGTATCGGTCGA”, for which the binding signal was 1.62 log2 normalized intensity.

Regarding “TGCTGGAGATGAGGCTCAGACCTGACCTTTGCCTAGGGAGATTAGAGTATCGGTCGA”, the binding signal was 6.49 log2 normalized intensity.

For the sequence “TTTGGAATTTGACCTCATTTGCTCCCAGTGGCCTAGGGAGATTAGAGTATCGGTCGA”, the binding signal worked out at 3.85 log2 normalized intensity.

With “GCTTTTGGAAGGACTTCGAATGGTATGCTAGCCTAGGGAGATTAGAGTATCGGTCGA”, the binding signal was determined as 0.461 log2 normalized intensity.

Turning to “ATCTTCCTCCCCCCTTGGCTACATGTTTGTGCCTAGGGAGATTAGAGTATCGGTCGA”, the binding signal was 3.7 log2 normalized intensity.

On to “TCCTGATCCCTGAGGTCGGGGCCTGGTCTGGCCTAGGGAGATTAGAGTATCGGTCGA”, for which the binding signal is 0.683 log2 normalized intensity.

For “GGGGACCTTTGGCCTTTACCTGTTACTTATGCCTAGGGAGATTAGAGTATCGGTCGA”, the binding signal is 3.57 log2 normalized intensity.

As to “CCTTGCACTATTGACCCAGTGAAACAACACGCCTAGGGAGATTAGAGTATCGGTCGA”, the binding signal came to 1.65 log2 normalized intensity.

As for “GGGTCATGGAGCTGGAGGGCAAAGGTCAGAGCCTAGGGAGATTAGAGTATCGGTCGA”, the binding signal came out at 7.97 log2 normalized intensity.

Take “TACCATGGGAGACCTCAGGGGTCATCAGATGCCTAGGGAGATTAGAGTATCGGTCGA”: the binding signal was 2.49 log2 normalized intensity.

As to “CCTCCTAATCACTGCCCTTTGGTGCCTCTTGCCTAGGGAGATTAGAGTATCGGTCGA”, the binding signal worked out at 2.28 log2 normalized intensity.

Consider “GGATGCCCTTTGACCTCTGCTTCCTGCTACGCCTAGGGAGATTAGAGTATCGGTCGA”, for which the binding signal came to 5.58 log2 normalized intensity.

Turning to “AGATACAGGTCAGACCCTGGAATTCCAGAAGCCTAGGGAGATTAGAGTATCGGTCGA”, the binding signal is -0.969 log2 normalized intensity.

As to “CTGACCTCAAGTGACCTTTGACCTCTGGCCGCCTAGGGAGATTAGAGTATCGGTCGA”, the binding signal was 11 log2 normalized intensity.

“GGCCCAGAGCACAACCTTTGGCCGTGCATGGCCTAGGGAGATTAGAGTATCGGTCGA”: the binding signal came to 2.45 log2 normalized intensity.

As for “TATCCAATAAAACACTATCTTCTTTCAGTGGCCTAGGGAGATTAGAGTATCGGTCGA”, the binding signal is 0.883 log2 normalized intensity.

For “TACCTGTGCAGATATTTAACCTTTGATCTGGCCTAGGGAGATTAGAGTATCGGTCGA”, the binding signal stood at 7.34 log2 normalized intensity.

Take “ACTTTGGACTTGGGACTTTCGAGTTAATGCGCCTAGGGAGATTAGAGTATCGGTCGA”: the binding signal is 4.12 log2 normalized intensity.

As for “CTGAATGGAATGAAGATACTGGATAACCTTGCCTAGGGAGATTAGAGTATCGGTCGA”, the binding signal was 0.695 log2 normalized intensity.

For the sequence “CTCCAAACATCTTTGGTATGGACTGATATTGCCTAGGGAGATTAGAGTATCGGTCGA”, the binding signal came to 1.5 log2 normalized intensity.

Regarding “TGGCACCTGAAGCTGCCCTTTGCACATGCCGCCTAGGGAGATTAGAGTATCGGTCGA”, the binding signal is 4.08 log2 normalized intensity.

For “AGCCTCTCACAGTAGCCCAGGTCCTTTGGTGCCTAGGGAGATTAGAGTATCGGTCGA”, the binding signal was 0.178 log2 normalized intensity.

For “AGAATGAGACCTGCTAGGCTGCATTCTCTGGCCTAGGGAGATTAGAGTATCGGTCGA”, the binding signal was determined as -0.977 log2 normalized intensity.

Take “TGTCACACACAGACTTGGGTTCAAAGAGCAGCCTAGGGAGATTAGAGTATCGGTCGA”: the binding signal is 3.94 log2 normalized intensity.

“GGGGAGGTCAACCAGGGAAATTACCCTCTAGCCTAGGGAGATTAGAGTATCGGTCGA”: the binding signal turned out to be -0.241 log2 normalized intensity.

“CCATTTTGGACTTTGACCTCCAAAATTATAGCCTAGGGAGATTAGAGTATCGGTCGA”: the binding signal was 10.4 log2 normalized intensity.

Consider “CCCATCGACCTTTGCTCCCGACTCTGAGGCGCCTAGGGAGATTAGAGTATCGGTCGA”, for which the binding signal is 5.07 log2 normalized intensity.

Consider “GACTTTGGTTGGATTTCTTGGCTTCTCTTGGCCTAGGGAGATTAGAGTATCGGTCGA”, for which the binding signal was 1.04 log2 normalized intensity.

In the case of “AGGTTAAGACTTTGAATCAGTAAATATTTGGCCTAGGGAGATTAGAGTATCGGTCGA”, the binding signal turned out to be 0.901 log2 normalized intensity.

Turning to “CCACTGCGACCTTTGCCCTCCCTAAATCCAGCCTAGGGAGATTAGAGTATCGGTCGA”, the binding signal stood at 6.95 log2 normalized intensity.

Take “TTTGGTGAGGCCCCAGTGTCAATTCTCATTGCCTAGGGAGATTAGAGTATCGGTCGA”: the binding signal was 1.82 log2 normalized intensity.

For the sequence “TCTTGGAATGTTGAACCTTTCTTTGTCTTTGCCTAGGGAGATTAGAGTATCGGTCGA”, the binding signal was determined as 2.24 log2 normalized intensity.

As for “ATCCAGTAGAGGGCATAGCAGATAAGCATTGCCTAGGGAGATTAGAGTATCGGTCGA”, the binding signal was -0.984 log2 normalized intensity.

Consider “AGCAAACACAAACTATGACCTTTGAAACTTGCCTAGGGAGATTAGAGTATCGGTCGA”, for which the binding signal came to 7.13 log2 normalized intensity.

Take “AAGCAAACAAAACACGGACTTTGAAGCTCCGCCTAGGGAGATTAGAGTATCGGTCGA”: the binding signal is 1.95 log2 normalized intensity.

Turning to “TCACAATTAAGCCAAACTTGGGTTTATGGCGCCTAGGGAGATTAGAGTATCGGTCGA”, the binding signal was determined as 0.583 log2 normalized intensity.

For the sequence “TGCTTCCAAGTTATGCAGACCTTTGCCCTTGCCTAGGGAGATTAGAGTATCGGTCGA”, the binding signal amounted to 7.17 log2 normalized intensity.

As for “TTCATTCTTTAAGGACCACATCAAAGGTCAGCCTAGGGAGATTAGAGTATCGGTCGA”, the binding signal amounted to 4.7 log2 normalized intensity.

For “CAAAGCATAGCAAGAGTGACCTTTGCTCCAGCCTAGGGAGATTAGAGTATCGGTCGA”, the binding signal was determined as 8.97 log2 normalized intensity.

For the sequence “ATCTCTAAGCTACTGAAAATGACCTTTGTTGCCTAGGGAGATTAGAGTATCGGTCGA”, the binding signal was 6.11 log2 normalized intensity.

On to “TGCTTATCAGTGTACCTGTCCCTACTCAATGCCTAGGGAGATTAGAGTATCGGTCGA”, for which the binding signal was found to be 0.371 log2 normalized intensity.

Turning to “GCCAATTCAGCAAACAAAGGCACTTCTCTCGCCTAGGGAGATTAGAGTATCGGTCGA”, the binding signal was found to be -0.96 log2 normalized intensity.

In the case of “AGCAATTCAAATTCTTTGCCATGACCTTTGGCCTAGGGAGATTAGAGTATCGGTCGA”, the binding signal was 5.51 log2 normalized intensity.

As to “TGGACTTTGATCCTGATGACTGCAGAGCTTGCCTAGGGAGATTAGAGTATCGGTCGA”, the binding signal amounted to 5.26 log2 normalized intensity.
